Assay outcomes (PubChem BioAssay)
Glioma ERSR ind – qHTS for Inducers of the Endoplasmic Reticulum Stress Response (ERSR) in Human Glioma: qHTS | U87-MG GRP78 promoter luciferase reporter, 16 h | Potency, µM, for the others: at the highest dose activation, actives largely listed as activators | actives 0.02% (n = 420,000); note: series mostly up to about 76 µM; % of control where 0% means no effect; nearly all actives have a fitted effect of over 35% in size
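Stably transfected U87-MG human glioma cells carrying a GRP78-based luminescent sensor were seeded at 1000 cells/well, pin-dosed with compounds and incubated 16 h. Luciferase reagent was then added, and end-point luminescence was read after 10 min at room temperature.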
GLS inh – qHTS for Inhibitors of Glutaminase (GLS). GLS enzymatic activity, qHTS titration. Potency, µM (titrated, usually from 45.5 µM), for inactives: at the highest dose activity change, negative = inhibition, hits mostly inhibitors. actives 0.21% (n = 410,000). Glutaminase kidney isoform, mitochondrial (Homo sapiens), O94925; note: % is set by controls: 0 for no effect and ±100 for the full control effect
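Glutamate formation by hKGA was monitored fluorometrically using coupled glutamate oxidase, HRP and Amplex Red. Substrate was added as 1 mM L-glutamine solution; incubation was 30 min at RT after an initial read.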
GLP1R ag – qHTS of GLP-1 Receptor Agonists; Glucagon-like peptide 1 receptor (Homo sapiens), P43220; HEK293 GLP-1R CRE-luciferase, luminescence, 4-6 h; cells express a hypersensitive GLP-1R form; Potency, µM (top dose mostly 45.6 µM), for the others: top-dose activation, most hits filed as activators; actives 0.007% (n = 380,000); note: % of control where 0% means no effect
12-LOX inh – Primary qHTS assay for inhibitors of human arachidonate 12S-lipoxygenase (ALOX12): Round 2 | Polyunsaturated fatty acid lipoxygenase ALOX12 (Homo sapiens), P18054 | purified 12hLO, xylenol orange hydroperoxide absorbance | Potency, µM (highest dose often 108 µM), inactives show top-dose activity change, negative = inhibition, actives largely listed as inhibitors | actives 1.1% (n = 580,000); note: % is set by controls: 0 for no effect and ±100 for the full control effect
Target sequence (P18054 whole entry, looked up): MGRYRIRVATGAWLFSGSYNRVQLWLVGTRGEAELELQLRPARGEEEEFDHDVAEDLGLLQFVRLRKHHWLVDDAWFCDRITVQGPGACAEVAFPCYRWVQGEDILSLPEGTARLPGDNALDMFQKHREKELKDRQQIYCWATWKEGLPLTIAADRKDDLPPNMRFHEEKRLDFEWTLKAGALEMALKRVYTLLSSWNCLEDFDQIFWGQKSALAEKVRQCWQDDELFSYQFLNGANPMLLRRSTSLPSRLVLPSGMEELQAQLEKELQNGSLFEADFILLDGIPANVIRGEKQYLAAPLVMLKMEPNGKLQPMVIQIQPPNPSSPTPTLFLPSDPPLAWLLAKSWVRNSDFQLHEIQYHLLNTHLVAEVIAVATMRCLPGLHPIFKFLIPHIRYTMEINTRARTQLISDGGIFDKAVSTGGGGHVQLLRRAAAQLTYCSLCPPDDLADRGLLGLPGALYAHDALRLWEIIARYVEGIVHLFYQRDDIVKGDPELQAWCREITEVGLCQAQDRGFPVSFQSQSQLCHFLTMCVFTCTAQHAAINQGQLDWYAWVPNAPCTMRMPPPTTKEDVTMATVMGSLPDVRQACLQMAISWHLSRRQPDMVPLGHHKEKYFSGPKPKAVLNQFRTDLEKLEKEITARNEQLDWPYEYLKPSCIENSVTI
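Purified human 12hLO at 150 nM in 25 mM Hepes, 0.01% Triton X-100, pH 7.0, preincubated 15 min at room temperature with compound. Reaction started with 40 uM arachidonic acid, 30 min at room temperature. Hydroperoxide measured by Fe-xylenol orange, 573/405 nm absorbance ratio.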
PTHR1 ag – qHTS for PTHR1 Agonists: Primary Screen | actives 0.075% (n = 410,000) | AID 743266, 2014 | HEK293 GP2 PTHR1 cells, GloSensor cAMP luminescence, 1 h | Parathyroid hormone/parathyroid hormone-related peptide receptor (Homo sapiens), Q03431 | Potency, µM (doses to about 115 µM), inactives show at the highest dose activation, actives largely listed as activators; note: nearly all actives have a fitted effect of over 55% in size
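HEK-293-derived GP2 cells expressing PTHR1 and a GloSensor cAMP reporter, 3,000/well, plated overnight, given luciferin plus IBMX (each 0.5 mM as added) for 1 h at 37 °C, then compound for 1 h at 37 °C. Luminescence was read after 15 min at room temperature.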
GLP1R inv ag – qHTS of GLP-1 Receptor Inverse Agonists (Inhibition Mode); actives 1.6% (n = 410,000); Potency, µM (titrated, usually from 38.3 µM), without a hit: at the top dose activity change, negative = inhibition, most hits filed as inhibitors; Glucagon-like peptide 1 receptor (Homo sapiens), P43220; HEK293 GLP-1R CRE-luciferase, luminescence, 24 h; GLP-1R form is constitutively active; note: % is set by controls: 0 for no effect and ±100 for the full control effect; nearly all actives have a fitted effect of over 55% in size
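Inverse agonists were sought by their lowering of basal cAMP reporter luciferase output in HEK293 cells stably carrying constitutively active human GLP-1R, after 24 h compound treatment.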
* marks the source's active call; other numbers are inactive results; i = inactive; ? = inconclusive; nt = not tested or not shown; ! = not confirmed by another sample; [ ] = another dose, or the depositor's remark. Rows were chosen to be rich in hits. Some 2.3% of all compounds tested hit in one or more screens of this group. Calls come from the whole dose curve; as a rule, active = well fitted curve in the direction sought with a large enough effect; inconclusive = small, poorly fitted or top-dose-only effect, or another doubt; inactive = no such curve, though single readings can be large; an effect the other way counts as inactive or inconclusive. Potency is the fitted concentration of half-maximal effect.

SMILES | Glioma ERSR ind | GLS inh | GLP1R ag | 12-LOX inh | PTHR1 ag | GLP1R inv ag
CCNc1c(NC(=O)c2cccc(OC)c2)c(=O)oc2ccccc12 | nt | nt | nt | -4% | nt | nt
O=S(=O)(Nc1ccccc1-c1ccccc1)c1ccccc1 | -3% | 0% | 12% | 9% | -10% | 6.3µM*
Clc1ccccc1CSc1cc2c(nn1)-c1ccccc1CC2 | 2% | 2% | -4% | 21% | -9% | 10µM*
Cc1ccccc1-n1ncc2c1NC(=O)CC21C(=O)N(CC(N)=O)c2c(C)cccc21 (configuration not stated) | nt | nt | nt | 10% | nt | nt
CCOc1ccc(Br)cc1C1C(C#N)=C(N)Oc2cc3c(cc21)OCO3 (configuration not stated) | nt | nt | nt | 7.1µM* | nt | nt
CC1(C)CC(=O)c2sc(NC(=O)CN3CCCCC3)nc2C1 | -1% | -8% | -15% | 32µM* | -5%[57.5 µM] | ?
O=C(COc1ccc(F)cc1)N1CCC2(CC1)NC(=O)N(c1ccccc1Cl)N2 | nt | nt | nt | 1.4µM* | nt | nt
Oc1ccc(-c2nc(-c3cc4ccccc4o3)cs2)cc1 | nt | nt | nt | 11µM* | nt | nt
CCc1cccc(NC(=O)CC2(C(=O)O)CCCCC2)c1 | nt | nt | nt | -15% | nt | nt
COc1ccc(NC(=S)Nc2ncccc2C)cc1OC | 2% | -5% | 16% | 5µM* | -9% | 13%[7.66 µM]
O=C(CSc1nccc(-c2cccs2)n1)Nc1cccc(Cl)c1 | -1% | 2% | 21% | 459% | i | -22%
COc1ccc(CN2CC(Oc3ccc(F)c(C)c3)C2)cc1 | nt | nt | nt | 45%[176 µM] | nt | nt
CN(CC(=O)NC1(C)CCS(=O)(=O)C1)Cc1ccccc1 (configuration not stated) | nt | nt | nt | -4% | nt | nt
Cc1ccc(C)c(-n2ccnc2SC2CCCCC2=O)c1 (configuration not stated) | nt | nt | nt | -7% | nt | nt
CCCCN(C)C(=O)C1CCN(Cc2cccc(OCc3ccccc3)c2)CC1 | -1% | 2% | 16% | 5.6µM* | -37% | ?
COc1ccccc1CN(C)CC(=O)NC(=O)NC1CCCCC1 | -4% | -8% | 14% | 2% | -50% | 4.5µM*
CCCCNC(=O)c1c(CSc2ccc(Cl)cc2)noc1C(=O)NCc1ccccc1 | -2% | -3% | 7% | ? | -31% | ?
COc1ccc(C(=O)OCCc2sc[n+](CC(=O)c3ccccc3)c2C)cc1 | -2% | -4% | 6% | ? | -7% | -4%
CCCC(OC(=O)CC1Sc2ccccc2NC1=O)C(=O)NCc1ccco1 (configuration not stated) | -3% | -2% | 5% | 32µM* | i | -4%
Oc1ccccc1/C=N/NC(=S)NCCc1ccccc1 | 1% | 19% | 19% | 0% | -29% | ?
CC1(C)[C@H]2CC[C@@H](CNC(=O)c3cccc(Cl)c3)[C@@H]1C2 | nt | nt | nt | -4%[176 µM] | nt | nt
COC(=O)c1ccc(C2C3=C(CC(C)(C)CC3=O)Nc3c2c(=O)n(C)c(=O)n3C)cc1 (configuration not stated) | nt | nt | nt | -5% | nt | nt
Cc1ccc(Cl)cc1NC(=O)C1CCCCC1 | nt | nt | nt | 48% | nt | nt
O=C(Nc1nc(-c2ccco2)c(-c2ccco2)s1)c1ccc(F)cc1F | -3% | 4% | -20% | ? | -16% | 9%
Cc1cccc(OC2CCN(Cc3nc(CC4CC4)no3)CC2)c1 | 2% | 2% | 8% | 1% | i | 13µM*
SMILES | Glioma ERSR ind | GLS inh | GLP1R ag | 12-LOX inh | PTHR1 ag | GLP1R inv ag
O=C(CN1C(=O)NC2(CCc3ccccc32)C1=O)c1ccc(Cl)cc1 (configuration not stated) | 0% | 0% | 16% | -30% | -4% | ?
CCCCc1c(C)nc(Nc2nc(C)c3cc(OC)ccc3n2)[nH]c1=O | nt | nt | nt | 29% | nt | nt
Cc1cccc(Nc2cc(C)nc3ccccc23)c1 | -4% | 21% | 10% | -66% | -3% | -11%
CN=C(Nc1ccc(C)c(C)c1)SC1CC(=O)N(c2ccc(OC)cc2)C1=O (configuration not stated) | -3% | -6% | 9% | -9% | -3% | ?
Cc1ocnc1C(=O)NC1CC(c2nnc(Cn3cccn3)n2C)C1 (configuration not stated) | nt | nt | nt | -2% | nt | nt
CC1CC(C)CN(C(=O)CNC(=O)c2sc3ccccc3c2Cl)C1 (configuration not stated) | 2% | -1% | -9% | 187% | -66% | 3.2µM*
CCOCCSc1nnc(-c2nn(Cc3ccccc3)c(=O)c3ccccc23)o1 | nt | nt | nt | 28µM* | nt | nt
COc1ccc(C(=O)N2CCC3(CC2)NC(=O)N(c2ccccc2Cl)N3)cc1 | nt | nt | nt | 2.2µM* | nt | nt
CC1(C)Cc2ccccc2C(CSc2nc3c(c(C(F)(F)F)n2)CC(C(C)(C)C)CC3)=N1 (configuration not stated) | nt | nt | nt | 8% | nt | nt
CC(C(=O)NCCN1CCCC1)C1CCN(C(=O)c2ccc3nc(-c4ccccc4)oc3c2)CC1 (configuration not stated) | nt | nt | nt | 0% | nt | nt
CN1CCN2c3ccccc3Cc3ccccc3C2C1 (configuration not stated) | 35µM*! | -8% | -3% | ? | -12% | ?
CC1(Cc2ccc(C(F)(F)F)o2)C(=O)Nc2ccc(-c3cccc(C(F)(F)F)c3)cc21 (configuration not stated) | -10% | 0% | -8% | ? | -16% | 10µM*
O=C(CCC[C@H]1NC[C@@H]2C[C@H]1CN(Cc1ccccc1)C2)NCC1CCCCC1 | nt | nt | nt | -2% | nt | nt
COc1ccccc1NC(=O)CSc1nnc(C2CCCCC2)n1-c1ccccc1 | -3% | -4% | 14% | -22% | -11% | 3.2µM*
COc1ccc(C(=O)NC2CC2)cc1C | nt | nt | nt | 5% | nt | nt
N#C/C(=C/c1ccccc1)c1nc2ccccc2[nH]1 | nt | nt | nt | 0% | nt | nt
